Mdm2-MdmX inh = human Mdm2/MdmX binding inhibition; 330,000 tested, 3% active; SaOS-2 split-luciferase Mdm2/MdmX complementation, luminescence; O15151+Q00987; inhibition, % at 8 µM;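 active = inhibition of at least 50% at 8 µM in the primary screen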
KKLEB cytotox = CF airway cell cytotoxicity counter-screen | KKLEB CF airway cells viability, ATPlite luminescence, overnight; stronger effect = lower value; cells stimulated with P. aeruginosa culture filtrate | activity change (cytotoxicity), % at 5 µM | 360,000 tested, 0.36% active | AID 602141;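 active = corrected activity change at or below -50% at 5 µM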
ABHD5 PLIN5 PPI = ABHD5-PLIN5 protein interaction inhibition | Q00G26+Q8WTS1 | Split G. princeps luciferase complementation, luminescence, 4 h | inhibition, % at 4 µM | 360,000 tested, 0.78% active | AID 602281;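 active = inhibition above the mean inhibition across every tested compound plus 3 SD, cut at about 22% in these data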;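 also: 0% = DMSO only wells and the 100% control is not disclosed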
CF NFkB inh = cystic fibrosis NF-kB activation inhibition. 360,000 tested, 0.86% active. KKLEB NF-kB-GFP reporter, PAF-induced, GFP fluorescence overnight. inhibition, % at 5 µM. AID 588850;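 active = at least 50% inhibition at 5 µM, scaled per plate between neutral and stimulator controls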;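 also: PAF is a Pseudomonas aeruginosa culture filtrate used as stimulus; plate controls were PAF-stimulated DMSO wells for no effect and unstimulated DMSO wells for full effect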
HIF-2a block = HIF-2a inhibition; AID 624352; 786-0 RCC cells HIF-2a reporter, luciferase luminescence, overnight; 360,000 tested, 0.72% active; inhibition, % at 18.8 µM;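 active = inhibition of the luminescence signal of 40% or more relative to plate controls, in a single-dose primary screen at 18.75 µM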
Peg3 prom inh = reduces Peg3 promoter-driven luciferase expression in HeLa. inhibition, % at 20 µM. 360,000 tested, 1.7% active. HeLa PEG-Prom luciferase reporter, luminescence, overnight;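 active = inhibition of at least 50% at 20 µM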
Mdm2 MdmX conf = human Mdm2/MdmX binding inhibition, confirmed | AID 489028 | luminescent assay | 10,000 tested, 55% active | shares compounds with Mdm2-MdmX inh | inhibition, % at 8 µM; in the data active = inhibition above about 40%
FLuc counter = full-length luciferase inhibition in Mdm2/MdmX counter-screen; inhibition, % at 8 µM; SaOS-2 full-length luciferase counterscreen, luminescence; AID 504607; 6,200 tested, 77% active; shares compounds with Mdm2-MdmX inh;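 active = mean inhibition at 8 µM reaching about 37%, which flags the compound as non-specific, limit read from the data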;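 also: p53-null SaOS-2 cells with luciferase driven by a doxycycline-inducible promoter; compound on cells about two nights before reading with doxycycline added after day one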
* marks the source's active call; other numbers are inactive results; x = no result shown. Hits are enriched below; roughly 4.6% of the tested compounds scored in any of these assays.

SMILES | Mdm2-MdmX inh | KKLEB cytotox | ABHD5 PLIN5 PPI | CF NFkB inh | HIF-2a block | Peg3 prom inh | Mdm2 MdmX conf | others
C=CCN=c1scc(-c2ccc(F)cc2)n1/N=C/c1ccccn1 | -6 | -1 | -3 | 5 | -230 | -231 | x
CN1CCN(c2ccc(Cl)cc2NC(=O)c2ccc(S(=O)(=O)N3CCCCCC3)cc2)CC1 | 67* | -18 | 10 | 20 | -7 | 37 | 39 | FLuc counter=72*
CCC1(c2ccccc2)NC(=O)N(CC(=O)Nc2ccccc2C(=O)N2CCCCC2)C1=O (stereo not drawn) | -1 | 24 | -9 | -29 | 8 | -21 | x
CCN(C(=O)COC(=O)c1cc([N+](=O)[O-])ccc1N1CCOCC1)C1CCCCC1 | -21 | 16 | -2 | -13 | 15 | 13 | x
CCCN(CCC)Cc1cc(=O)oc2ccc3ccccc3c12 | x | -1 | -1 | 22 | 21 | 31 | x
CC(C)(O)CC[C@@H](O)[C@](C)(O)C1CC[C@@]2(O)C3=CC(=O)[C@]4(O)C[C@@H](O)[C@@H](O)C[C@]4(C)C3CC[C@]12C (stereo partly drawn) | 15 | 5 | -8 | 8 | 20 | -4 | x
Cc1nc(SCC(=O)Nc2ccccc2C(F)(F)F)c(C#N)c(C)c1CC(=O)c1ccc(Br)cc1 | 53* | x | x | x | x | x | 10
COc1ccc(S(=O)(=O)Nc2cccc(-c3ccc4nncn4n3)c2)cc1F | 50* | -40 | -3 | 16 | 12 | 22 | 66* | FLuc counter=61*
O=C(Nc1ccc(N2CCN(c3ncccc3C(F)(F)F)CC2)nc1)c1cccs1 | 65* | -5 | 2 | 8 | 7 | 104* | 35
Cc1cc(NC(=O)c2ccc3sc([C@@H]4O[C@H](CO)[C@H](O)[C@H](O)[C@H]4O)nc3c2)no1 | x | 7 | 17 | 24 | -10 | -4 | x
CN(C)c1ccc(C(=S)Nc2ccccc2)cc1 | -15 | -4 | 7 | 2 | -51 | -77 | x
CC(C)N1CCC(C)(C(=O)Nc2cccc(Oc3ccccc3)c2)C1 (stereo not drawn) | x | -19 | 4 | 0 | 6 | 9 | x
CCOC(=O)C1=C(C)N=C2c3ccccc3C(=O)C2C1c1ccc(Cl)cc1 (stereo not drawn) | 51* | -7 | 3 | -5 | -6 | 20 | 24
CCOc1ccccc1-n1c(SCC(=O)Nc2ccc(CC)cc2)nc2n[nH]c(C)c2c1=N | 93* | x | x | x | x | x | 11
CC1=NN(c2nc3ccccc3[nH]2)C(=O)C1Cc1ccccc1 (stereo not drawn) | 85* | -52* | 5 | 51* | -104 | -3 | 81* | FLuc counter=36*
COc1cc2c(c(OC)c1OC)-c1ccc(NC(=O)c3ccccc3)c(=O)cc1[C@@H](NC(C)=O)CC2 | 57* | 4 | 4 | -18 | 6 | -3 | 65* | FLuc counter=63*
CCOC(=O)c1c(NC(=S)NCCc2ccccc2)sc2c1CC(C(C)C)OC2 (stereo not drawn) | 51* | -36 | -3 | 60* | 3 | 28 | 3
COc1ccc2nc(SCC(=O)N(C)C3CCCCC3)[nH]c2c1 | 25 | 3 | 3 | -2 | -35 | -14 | x
CC1CCCCN1S(=O)(=O)c1ccc(C(=O)Nc2nnc(-c3ccccc3Cl)o2)cc1 (stereo not drawn) | 41 | 13 | 1 | 12 | 21 | 42 | x
COc1ccc(C(C(=O)Nc2ccc(F)cc2)N2CCN(CC(=O)N3CCCC3)CC2)cc1 (stereo not drawn) | x | x | 5 | x | -13 | x | x
CC(=O)c1ccc(N2CCN(C(=O)c3cc(-c4ccncc4)nc4ccc(Cl)cc34)CC2)cc1 | 63* | -7 | 4 | -38 | -19 | 26 | 30
COc1ccccc1C(O)c1ncc(-c2cccc(C(F)(F)F)c2)[nH]1 (stereo not drawn) | x | -8 | -4 | 10 | 16 | 10 | x

Bioassay records: PubChem BioAssay, several laboratories
